# Reference: PubChem BioAssay AID504333 (National Center for Advancing Translational Sciences (NCATS), 2011)
# About 16,000 (4.4%) of roughly 360,000 compounds were called active. About 9% were inconclusive and are not listed. Shown is part of a subset that was picked to be rich in actives. A number with no mark means an inactive call. Calls follow the shape of the dose curve; as a rule, active = well fitted inhibition curve with a large enough effect; inconclusive = small, poorly fitted or top-dose-only effect; inactive = no such curve, though single readings can be large or run the other way.
# Target: Bromodomain adjacent to zinc finger domain protein 2B (Homo sapiens) (UniProt Q9UIF8)
# Sequence (Q9UIF8 whole entry, looked up, the tested form may be a part): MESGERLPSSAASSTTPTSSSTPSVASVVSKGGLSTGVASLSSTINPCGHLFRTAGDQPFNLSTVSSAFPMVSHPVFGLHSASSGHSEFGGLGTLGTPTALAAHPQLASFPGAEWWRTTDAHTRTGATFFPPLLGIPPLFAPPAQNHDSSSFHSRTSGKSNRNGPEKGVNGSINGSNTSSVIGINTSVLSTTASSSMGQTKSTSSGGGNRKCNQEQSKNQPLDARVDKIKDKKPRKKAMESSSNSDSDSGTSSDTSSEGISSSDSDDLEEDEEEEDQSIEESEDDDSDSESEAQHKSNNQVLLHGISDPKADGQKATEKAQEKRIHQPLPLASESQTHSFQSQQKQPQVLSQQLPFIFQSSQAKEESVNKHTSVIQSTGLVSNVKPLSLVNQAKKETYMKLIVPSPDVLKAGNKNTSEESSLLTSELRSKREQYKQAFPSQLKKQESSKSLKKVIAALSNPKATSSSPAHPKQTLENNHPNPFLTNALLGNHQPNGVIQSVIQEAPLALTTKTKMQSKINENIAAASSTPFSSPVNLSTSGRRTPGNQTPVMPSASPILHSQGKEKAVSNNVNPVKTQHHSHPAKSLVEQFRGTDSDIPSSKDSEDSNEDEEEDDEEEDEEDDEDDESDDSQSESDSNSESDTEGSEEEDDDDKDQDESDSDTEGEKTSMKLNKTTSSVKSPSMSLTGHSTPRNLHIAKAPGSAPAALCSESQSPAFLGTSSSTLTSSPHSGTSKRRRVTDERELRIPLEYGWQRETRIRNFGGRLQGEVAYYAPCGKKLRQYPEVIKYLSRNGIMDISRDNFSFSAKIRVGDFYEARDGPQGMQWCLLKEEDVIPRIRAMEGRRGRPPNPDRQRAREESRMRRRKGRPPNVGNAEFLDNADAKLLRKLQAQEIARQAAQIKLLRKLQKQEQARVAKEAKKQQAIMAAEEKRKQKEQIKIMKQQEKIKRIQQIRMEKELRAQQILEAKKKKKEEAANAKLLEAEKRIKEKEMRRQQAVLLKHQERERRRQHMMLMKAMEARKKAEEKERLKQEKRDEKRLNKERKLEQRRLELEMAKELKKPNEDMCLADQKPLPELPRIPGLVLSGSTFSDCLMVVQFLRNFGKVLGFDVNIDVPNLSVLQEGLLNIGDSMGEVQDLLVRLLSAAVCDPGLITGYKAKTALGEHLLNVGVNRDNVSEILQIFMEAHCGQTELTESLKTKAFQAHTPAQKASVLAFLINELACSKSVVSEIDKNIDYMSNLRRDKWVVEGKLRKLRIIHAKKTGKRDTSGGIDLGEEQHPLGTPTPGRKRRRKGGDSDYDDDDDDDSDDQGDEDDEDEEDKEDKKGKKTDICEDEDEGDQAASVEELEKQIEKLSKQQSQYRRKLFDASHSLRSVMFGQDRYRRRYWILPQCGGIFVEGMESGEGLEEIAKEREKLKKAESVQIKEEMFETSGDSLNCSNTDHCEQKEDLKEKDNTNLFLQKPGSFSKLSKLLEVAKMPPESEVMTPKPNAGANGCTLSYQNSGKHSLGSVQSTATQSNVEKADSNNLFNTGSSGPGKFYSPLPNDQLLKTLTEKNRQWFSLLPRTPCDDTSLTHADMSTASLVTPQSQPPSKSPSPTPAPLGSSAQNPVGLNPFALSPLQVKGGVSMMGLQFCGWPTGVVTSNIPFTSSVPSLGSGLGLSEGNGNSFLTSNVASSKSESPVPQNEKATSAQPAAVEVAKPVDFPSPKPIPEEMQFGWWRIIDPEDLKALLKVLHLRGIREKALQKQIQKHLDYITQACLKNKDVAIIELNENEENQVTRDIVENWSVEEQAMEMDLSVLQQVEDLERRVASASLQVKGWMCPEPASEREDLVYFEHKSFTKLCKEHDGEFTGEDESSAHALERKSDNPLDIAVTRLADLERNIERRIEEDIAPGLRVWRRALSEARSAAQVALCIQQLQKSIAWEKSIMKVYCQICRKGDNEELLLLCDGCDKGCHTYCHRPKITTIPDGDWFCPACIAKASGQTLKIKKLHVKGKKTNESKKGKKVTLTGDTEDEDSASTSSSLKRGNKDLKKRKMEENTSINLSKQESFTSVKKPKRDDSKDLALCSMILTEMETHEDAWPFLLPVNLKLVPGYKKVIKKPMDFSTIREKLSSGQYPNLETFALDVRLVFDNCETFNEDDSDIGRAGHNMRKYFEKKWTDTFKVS
# Test: qHTS Assay for Inhibitors of BAZ2B; also: nearly all actives have a fitted effect of over 60% in size
# Conditions: AlphaScreen BAZ2B-H3K14Ac peptide displacement; series mostly up to 114 µM; activity change, negative = inhibition: at the top concentration
# How it was run: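 Inhibition is scored as reduced AlphaScreen emission. The BAZ2B/b-H3(5-23)K14Ac complex (50 nM each) in PBS pH 7.4, 0.01% Tween-20 meets compound (up to 110 uM) for 30 min at RT before bead addition.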
# % is scaled to controls: 0 for no effect and ±100 for the full control effect; potency is read from the fitted curve at half-maximal effect.
SMILES,"activity change, negative = inhibition",Potency
COc1ccc(/C=C2\SC(=S)N(CCC(=O)Nc3cccc(C(=O)O)c3)C2=O)cc1OC,–,50.1 µM (active)
COc1ccc(Cl)cc1S(=O)(=O)N1CCN(CC(=O)C(C)(C)C)CC1,10.4%,–
COc1ccc(C)cc1NC(=O)NCc1ccccn1,-14.3%,–
O=C(Nc1ncc([N+](=O)[O-])s1)C1COc2ccccc2O1 (configuration not stated),-24%,–
Cc1cccc(N2CCN(C(c3ccccc3)c3nnnn3CC3CCCO3)CC2)c1C (configuration not stated),-8.12%,–
C#CCOCCOCCOCCNc1nc(N2CCN(C(=O)[C@H](CCCCN)n3cc([C@@H](N)C(C)CC)nn3)CC2)nc(N2CCN(C(=O)[C@H](Cc3ccc(O)cc3)n3cc([C@@H](N)C(C)CC)nn3)CC2)n1 (some centres not stated),–,44.7 µM (active)
CCS(=O)(=O)c1nc(S(=O)(=O)c2ccc(C)cc2)c(NCc2ccc(Cl)cc2)s1,-7.97%,–
COc1ccccc1N1CCN(c2ncnc3onc(-c4ccc(F)cc4)c23)CC1,3.92% [at 57.1 µM],–
CCN1C(=O)/C(=C2\SC(N3CCCCC3)=NC2=O)c2ccccc21,–,39.8 µM (active)
Cc1cc(OCC(=O)NC2CCN(C)CC2)ccc1[N+](=O)[O-],-3.49%,–
CC(C)CC(=O)NCC(c1ccc2c(c1)OCO2)N1CCN(c2ccc(F)cc2)CC1 (configuration not stated),22.9%,–
CN=C1C=C/C(=N/N=c2\ccn(O)cc2C)C=C1C,–,35.5 µM (active)
Cc1c(NS(=O)(=O)c2ccc(NC3CCCC3)c([N+](=O)[O-])c2)c(=O)n(-c2ccccc2)n1C,-27.8%,–
CCCn1ccc2c(OCC(=O)NCc3ccc(F)cc3)cccc2c1=O,2.51%,–
CCOc1ccc(NC(=O)c2c(NC(=O)Cc3ccccc3)sc3c2CCC(C)C3)cc1 (configuration not stated),-21.1%,–
O=C(Nc1ccccc1Cl)N1CCC(CN2CCCC2)CC1,2.8%,–
CCCSc1ncc(Cl)c(C(=O)Nc2sc3c(c2C(=O)NCCOC)CCCC3)n1,-19.1%,–
CCOC(=O)c1ccc(NC(=O)c2c(NCc3cccc(OC)c3)sc3c2CCC3)cc1,3.03%,–
Cc1ccc(NC(=O)C2CCN(S(=O)(=O)c3cc(-c4noc(C)n4)ccc3C)CC2)c(C)c1,–,inactive
COc1ccc(C(=O)C2CCCN(Cc3ccc4nonc4c3)C2)c(C)c1 (configuration not stated),4.01%,–
CCC(=O)OCCNc1nc(-c2ccccc2)nc2ccccc12,3.03%,–

SMILES,"activity change, negative = inhibition",Potency
S=C(NCCc1ccccc1)NCc1ccccc1Cl,3.82%,–
Cc1ccc(C2C=C(c3ccc(Cl)cc3)Nc3nc(NC(=O)CCC(=O)O)nn32)cc1 (configuration not stated),–,79.4 µM (active)
O=C(CCS(=O)(=O)c1ccccc1)N(Cc1cccnc1)c1nc2c(F)cccc2s1,-1.19%,–
CCOc1cc(CN2CCN(C(=O)CC(C)C)CC2)ccc1OC,14.7%,–
COc1ccc(C(=O)N2CCC(c3nc4ccccc4o3)CC2)cc1,-8.77%,–
C/C(=N\Nc1cccc(C(=O)O)c1)c1ccc2c(c1)Nc1ccccc1S2,–,44.7 µM (active)
CCOc1ccccc1NC(=O)Cc1cccs1,–,50.1 µM (active)
Cc1cccc(C(=O)Nc2ccc(-c3nc4ccccc4s3)c(C)c2)c1,0.838%,–
Cc1c2cnn(-c3ccccc3)c(=O)c2c(C)n1C(C)C(=O)Nc1ccc(Br)cc1F (configuration not stated),-11.3%,–
Cc1ccc(CN(C(=O)c2ccccc2[N+](=O)[O-])c2ccccn2)cc1,-24.1%,–
COc1cc(CN2CCCN(C)CC2)c([N+](=O)[O-])cc1OC,-9.5%,–
CC1CC(C)(C)NC(=S)N1CCC(=O)N1CCN(Cc2ccccc2)CC1 (configuration not stated),-0.357%,–
Cc1cc(F)ccc1S(=O)(=O)N1CCCOC1CNC(=O)C(=O)NCCC1=CCCCC1 (configuration not stated),1.88%,–
CC(C)C(c1nnnn1C(C)(C)C)N1CCN(Cc2cccnc2)CC1 (configuration not stated),–,56.2 µM (active)
CCC(=O)Nc1nc(C)c(C(=O)Nc2cccc(Cl)c2)s1,-34.4%,–
Cc1ccc(Nc2nc(-c3sc(NC(=O)c4ccccc4)nc3C)cs2)cc1,–,50.1 µM (active)
COc1ccc(Cl)cc1NC(=O)CSc1nc(-c2cccs2)cc(C(F)(F)F)n1,4.09%,–
CCOc1ccc(-n2c(O)c(/C=N/c3ccnn3Cc3ccncc3)c3ccccc3c2=O)cc1,-19.4%,–
Cc1ccc2sc(N(Cc3cccnc3)C(=O)C3COc4ccccc4O3)nc2c1C (configuration not stated),-2.8%,–
COc1cc2c3c(c1)/C(=C1/SC(=S)NC1=O)C(=O)N3C(C)(C)C=C2C,–,44.7 µM (active)
Cc1nn(CC(=O)NCCc2ccccc2)c(=O)c2c1sc1ccccc12,-18.3%,–

SMILES,"activity change, negative = inhibition",Potency
CCN1CCN(C(c2ccc(C)cc2)c2c(O)cc(C)n(Cc3ccco3)c2=O)CC1 (configuration not stated),-18.2%,–
COc1ccc(NC(=O)CCNS(=O)(=O)c2ccc3c(c2)CCCC(=O)N3)cc1Cl,-0.24% [at 57.1 µM],–
CCCCNC(=O)c1ccc2c(c1)NC(=O)C(C(C)C)N2 (configuration not stated),-2.58%,–
Cc1oc2ccc(O)c(CN3CCOCC3)c2c1C(=O)Nc1cccc(Cl)c1C,-1.42%,–
O=C(Cn1c(=O)n(-c2ccc(F)cc2)c(=O)c2sccc21)Nc1cccc(C(F)(F)F)c1,-18.1%,–
O=C1CSC(=S)N1/N=C/c1ccc(O)c([N+](=O)[O-])c1,–,50.1 µM (active)
Cc1cc(C)cc(NC(=O)CN2C(=O)c3ccccc3C2=O)c1,5.03%,–
Cn1nnc2c(N3CCN(c4ccccc4)CC3)ncnc21,-20.7%,–
COc1ccc(OCCCCN2CCC(C)CC2)cc1,–,79.4 µM (active)
Cc1cccnc1NC(=O)c1cccc(S(=O)(=O)N2CCN(c3ccc(F)cc3)CC2)c1,-30.1%,–
CN(C)C(=O)c1nc2ccc(Cl)cn2c1CN1CCN(c2ncccn2)CC1,4.33%,–
COc1cccc2c1cc1c(=O)n(CC(=O)N3CCN(c4ccccc4)CC3)nc(C)n12,0.516%,–
COc1ccc2c(CNCCc3ccccc3C)c(C(=O)O)n(Cc3ccccc3C)c2c1,-11.2%,–
CCOC(=O)c1cc(-c2ccccc2)n(CCC(=O)Nc2ccccc2CC)c1C,-1.42%,–
CC1=C(C(=O)OCC(C)C)C(c2ccc(OCc3ccccc3)cc2)N2C(=O)CCSC2=N1 (configuration not stated),-11.9%,–
COc1ccc(N2CCN(C(=O)c3c(C)oc4nc(C)nc(N5CCCC5)c34)CC2)cc1,4.5% [at 57.1 µM],–
CCn1cc(C(=O)OCC(=O)Nc2cc(C)cc(C)c2)c(=O)c2ccc(C)nc21,3.94%,–
CCc1nnc(NC(=O)CSc2nnc(Cc3ccccc3)n2-c2ccc(OC)cc2)s1,8.5%,–
COc1ccc(/C=C2\SC(=O)N(CCC(=O)NC3CCS(=O)(=O)C3)C2=O)cc1 (configuration not stated),-17.6%,–
O=c1[nH]n2c(=O)c3c([nH]c2c1N=Nc1ccccc1)CCC3,–,39.8 µM (active)
